# Several values for one entry are separate records, joined by “and”; a condition that tells them apart may be missing. Equal values may be shown once. Inconclusive results are not listed. Entries that show only a call come without a potency. Where a structure was tested more than once in an assay, its records may differ in their call. Activity calls are given as the source filed them. Calls follow the shape of the dose curve; as a rule, active = well fitted curve in the direction sought with a large enough effect; inconclusive = small, poorly fitted or top-dose-only effect, or another doubt; inactive = no such curve, though single readings can be large; an effect the other way counts as inactive or inconclusive.
# How the values were obtained:
# [1] = Viability qHTS for spleen associated tyrosine kinase inhibitor (SYKi) drug resistant MV4-11 cells (AID 1963824); also: nearly all actives have a fitted effect of over 35% in size; also: potency is read from the fitted curve at half-maximal effect
# Procedure, shortened: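 SYK-inhibitor-resistant MV4-11 AML cells were seeded at 500 per well onto compound and cultured 72 hours (37 °C, 5% CO2). CellTiter-Glo was then added, and after 10 min at room temperature, luminescence gave viability.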
# [2] = Quantitative highthroughput screen to assess conditional lethalithy of NOMO1 cells grown in RPMI1640 with untreated serum (RPMI+s) (AID 1963876); also: nearly all actives have a fitted effect of over 35% in size; also: potency is read from the fitted curve at half-maximal effect
# Procedure, shortened: (§1)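 Each medium arm—HPLM with 10% dialyzed FBS, or RPMI1640 with 5 mM glucose and 10% untreated or dialyzed FBS—was screened against an 11-point, 3-fold compound titration for 48 h at 37 °C, with CellTiter-Glo luminescence as endpoint.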
# [3] = Quantitative highthroughput screen to assess conditional lethalithy of NOMO1 cells grown in RPMI1640 with dialyzed fetal bovine serum (RPMI+ds) (AID 1963877); also: nearly all actives have a fitted effect of over 30% in size; also: potency is read from the fitted curve at half-maximal effect; as to Viability: series mostly up to about 46 µM
# Procedure, shortened: as §1
# [4] = Quantitative highthroughput screen to assess conditional lethalithy of NOMO1 cells grown in Human Plasma-Like Medium with dialyzed fetal bovine serum (HPLM+ds) (AID 1963878); also: nearly all actives have a fitted effect of over 35% in size; also: potency is read from the fitted curve at half-maximal effect
# Procedure, shortened: as §1
# [5] = Quantitative highthroughput screen to assess conditional lethalithy of P12 Ichikawa cells grown in Human Plasma-Like Medium with dialyzed fetal bovine serum (HPLM+ds) (AID 1963879); conditions: Potency: viability; also: nearly all actives have a fitted effect of over 35% in size; also: potency is read from the fitted curve at half-maximal effect; as to Viability: series mostly up to about 46 µM
# Procedure, shortened: as §1
# [6] = Cellular viability qHTS for adrenocortical cancer (ACC) cell line NCI-H295R (AID 1963990); also: nearly all actives have a fitted effect of over 60% in size; also: potency is read from the fitted curve at half-maximal effect
# Procedure, shortened: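 Adrenocortical carcinoma cells, suspended at 300 000 cells/mL in serum-free DMEM plus ITS, rested overnight before pin transfer of compound. After two days' incubation, ATP-dependent luminescence was recorded and curve-fitted.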
# [7] = Quantitative highthroughput screen to assess conditional lethalithy of SEM cells grown in RPMI1640 with unreated serum (RPMI+s) (AID 1963883); also: nearly all actives have a fitted effect of over 35% in size; also: potency is read from the fitted curve at half-maximal effect
# Procedure, shortened: as §1
# [8] = Quantitative highthroughput screen to assess conditional lethalithy of P12 Ichikawa cells grown in RPMI1640 with dialyzed fetal bovine serum (RPMI+ds) (AID 1963880); conditions: Potency: P12-Ichikawa viability; also: nearly all actives have a fitted effect of over 35% in size; also: potency is read from the fitted curve at half-maximal effect
# Procedure, shortened: as §1
# [9] = Quantitative highthroughput screen to assess conditional lethalithy of SEM cells grown in Human Plasma-Like Medium with dialyzed fetal bovine serum (HPLM+ds) (AID 1963882)
# Procedure, shortened: as §1
# [10] = Quantitative highthroughput screen to assess conditional lethalithy of SEM cells grown in RPMI1640 with dialyzed fetal bovine serum (RPMI+ds) (AID 1963884); also: nearly all actives have a fitted effect of over 35% in size; also: potency is read from the fitted curve at half-maximal effect; as to Viability: series mostly up to about 46 µM
# Procedure, shortened: as §1
# [11] = Quantitative highthroughput screen to assess conditional lethalithy of P12 Ichikawa cells grown in RPMI1640 with untreated serum (RPMI+s) (AID 1963881); conditions: Potency: viability; also: nearly all actives have a fitted effect of over 35% in size; also: potency is read from the fitted curve at half-maximal effect; as to Viability: series mostly up to about 46 µM
# Procedure, shortened: as §1
# [12] = Cellular viability qHTS for adrenocortical cancer (ACC) cell line SW-13 (AID 1963989); conditions: SW-13 ACC cells viability, CellTiter-Glo, 48 h; activity (max response): stronger effect = lower value; also: nearly all actives have a fitted effect of over 65% in size; also: potency is read from the fitted curve at half-maximal effect;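 as to activity (max response): cells grown in serum-free medium with ITS supplement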
# Procedure, shortened: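 IC50 and maximal-response values come from four-parameter logistic fits of titration data. SW-13 cells in serum-free medium received compounds (up to 46 uM final) for 48 h before CellTiter-Glo luminescence.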
SMILES,Potency [1],Potency [2],Potency [3],Potency [4],Potency [5],Potency [6],Potency [7],Potency [8],Potency [9],Potency [10],Potency [11],activity (max response) [12],Potency [12]
CC#C[C@]1(O)CC[C@H]2[C@@H]3CCC4=CC(=O)CCC4=C3[C@@H](c3ccc(N(C)C)cc3)C[C@@]21C,21.1 µM (active) and 16.6 µM (active),6.62 µM (active),7.43 µM (active),8.33 µM (active),9.35 µM (active),20.6 µM (active) and 25.1 µM (active),–,–,–,–,–,–,–
O=C(Nc1cccc(Nc2ncc(Br)c(NCCc3cnc[nH]3)n2)c1)N1CCCC1,0.132 µM (active),5.9 µM (active),11.8 µM (active),2.96 µM (active),0.662 µM (active),–,0.166 µM (active),–,–,–,–,–,–
CCOC(=O)N1CCC(=C2c3ccc(Cl)cc3CCc3cccnc32)CC1,8.41 µM (active),inactive,inactive,inactive,inactive,–,inactive,inactive,inactive,11.8 µM (active),–,–,–
CCN(CC)CCCC(C)Nc1nc(C)cc(Nc2ccc3nc(C)cc(N)c3c2)n1 (stereo not given),16.6 µM (active),inactive,inactive,inactive,–,–,inactive,inactive,inactive,inactive,inactive,–,–
c1ccc2c(Oc3nc(Nc4ccc(N5CCOCC5)cc4)c4ncn(C5CCCCC5)c4n3)cccc2c1,1.84 µM (active) and 4.17 µM (active),inactive,inactive,inactive,inactive,inactive,–,–,–,–,inactive,-10% (inactive),–
COc1cc2nc(N3CCN(C(=O)C4CCCO4)CC3)nc(N)c2cc1OC (stereo not given),inactive,inactive,inactive,inactive,inactive,–,inactive,inactive,–,–,–,–,–
Cc1[nH]nc2ccc(-c3cncc(OC[C@@H](N)Cc4ccccc4)c3)cc12,0.116 µM (active),2.96 µM (active),2.35 µM (active),1.66 µM (active),4.18 µM (active),–,–,3.32 µM (active),–,2.35 µM (active),–,–,0.562 µM (active)
CC(=O)SCC(Cc1ccccc1)C(=O)NCC(=O)OCc1ccccc1 (stereo not given),20.9 µM (active),6.62 µM (active),6.62 µM (active),5.9 µM (active),18.7 µM (active),inactive,inactive,–,inactive,inactive,–,-5.9% (inactive),–
Cc1cc(NC(=O)Nc2ccc(N(C)C)cc2)c2cc(F)cc(F)c2n1,10.2 µM (active),inactive,inactive,inactive,inactive,–,inactive,–,inactive,inactive,inactive,-2.18% (inactive),–
CNCCN(C)Cc1cn[nH]c1-c1ccc(OC2CC(OCCC3CCOCC3)C2)cc1 (stereo not given),14.8 µM (active),inactive,inactive,inactive,–,inactive,–,inactive,–,–,inactive,–,–
O=C(NCCCNc1nc(Nc2cccc(NC(=O)N3CCCC3)c2)ncc1I)c1cccs1,164 nM (active) and 263 nM (active),inactive,inactive,inactive,inactive,inactive,–,inactive,–,–,inactive,–,–
Cc1ccc(C)c(OCCCC(C)(C)C(=O)O)c1,inactive and 14.8 µM (active),inactive,inactive,inactive,inactive,inactive,–,inactive,inactive,inactive,inactive,2.23% (inactive) and -5.29% (inactive),–
COc1ccc(-c2cc(=O)c3c(O)cc(O)cc3o2)cc1O,10.5 µM (active),inactive,inactive,inactive,inactive,inactive,–,inactive,–,–,inactive,-29.6% (inactive),–
Cc1ccccc1C(C(=O)NC1CCCCC1)N(C(=O)CNc1ccc(C#N)cc1)c1cccc(F)c1 (stereo not given),inactive,inactive,inactive,inactive,inactive,–,inactive,–,inactive,inactive,–,-0.757% (inactive),–
C=CCc1cc(OC)c(O)c(C(=O)NCCO)c1,inactive,inactive,inactive,inactive,inactive,inactive,inactive,–,–,inactive,inactive,–,–
Cc1c(OCC(F)(F)F)ccnc1CS(=O)c1nc2ccccc2[nH]1 (stereo not given),16.6 µM (active),inactive,inactive,inactive,–,inactive,inactive,inactive,inactive,inactive,inactive,–,–
CN(NC(=O)CC(=O)NN(C)C(=S)c1ccccc1)C(=S)c1ccccc1,46.1 nM (active) and 4.2 nM (active),0.066 µM (active),0.0588 µM (active),0.066 µM (active),0.0831 µM (active),–,0.0417 µM (active),0.0741 µM (active),–,0.0417 µM (active),0.0741 µM (active),–,–
